From PubChem BioAssay
Most compounds without a hit are left out; they make up all but 15% or so of the library.
DT40 TDP1 no CPT: qHTS for Inhibitors of human tyrosyl-DNA phosphodiesterase 1 (TDP1): qHTS in cells in absence of CPT. 420,000 compounds, 15% hits. Potency, µM (titrated, usually from 46.2 µM), inactives show at the highest dose activity change, negative = growth inhibition, usual class: inhibitors. AID 686978, 2013. DT40 Tdp1-/- hTDP1 cells, no CPT, ATP luminescence, 48 h; further: nearly all actives have a fitted effect of over 55% in size
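Camptothecin absent (DMSO only). Human TDP1-complemented DT40 knockout cells, 400 cells/well, 37 °C for minimum 48 hr; ATP measured via CellTiter-Glo, 30 min dark incubation, luminescence.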
TDP1 cell CPT: DT40-hTDP1 cell growth loss with CPT; chicken DT40 Tdp1-/-;hTDP1 cells + 20 nM CPT, ATP luminescence, 48 h; 420,000 compounds, 12% hits; Potency, µM (top dose mostly 46.2 µM), without a hit: at the top dose activity change, negative = growth inhibition, most hits filed as inhibitors; further: nearly all actives have a fitted effect of over 55% in size
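Chicken DT40 Tdp1-/- cells stably complemented with human TDP1 were seeded at 400 cells/well in medium containing 20 nM camptothecin, exposed to pin-transferred compounds, and grown at 37 °C for at least 48 hr. Viability was read as ATP luminescence.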
ELG1 DNA repair: blocks ELG1-dependent DNA repair in HEK293T cells | HEK293T ELG1-luciferase reporter, luminescence, 16 h; DNA damage induced by 5-fluorouridine | Potency, µM (highest dose often 46.1 µM), for inactives: at the highest dose activity change, negative = inhibition, most hits filed as inhibitors | 330,000 compounds, 2.3% hits | AID 504467; further: nearly all actives have a fitted effect of over 55% in size
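Cells (2,000 per well) received 5-fluorouridine plus test compound or DMSO and were incubated 16 hr at 37 °C, 5% CO2. Luciferase activity was read by luminescence 30 min after ONE-Glo addition; signal suppression marked inhibition of damage-induced ELG1 function.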
12-LOX inh: ALOX12 (human) lipoxygenase inhibition; P18054; purified 12hLO, xylenol orange hydroperoxide absorbance; 580,000 compounds, 1.1% hits; AID 1671190; Potency, µM (highest dose often 108 µM), for the others: top-dose activity change, negative = inhibition, most hits filed as inhibitors
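Purified human 12hLO (150 nM final) in 25 mM Hepes, 0.01% Triton X-100, pH 7.0 was preincubated 15 min at room temperature with compound. Then 40 uM arachidonic acid was added, 30 min. Hydroperoxide was read by Fe-XO absorbance ratio 573/405 nm.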
Gal4-VP16 FLuc: Gal4-VP16 reporter inhibition counter-screen. Drosophila S2 Gal4-VP16 UAS-luciferase, luminescence, 20 h. Potency, µM (highest dose often 53.6 µM), inactives show at the top dose activity, negative = inhibition, actives largely listed as inhibitors. 310,000 compounds, 3.5% hits. AID 2546;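 further: Gal4-VP16 expression switched on by copper sulfate through the metallothionein promoter; nearly all actives have a fitted effect of over 50% in size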
RORgamma inh: blocks mouse ROR gamma transcriptional activity; P51450; Drosophila S2 Gal4-RORgamma UAS-luciferase reporter, 20 h; Potency, µM (highest dose often 53.6 µM), inactives show top-dose activity change, negative = inhibition, usual class: inhibitors; 310,000 compounds, 5.4% hits; AID 2551; further: nearly all actives have a fitted effect of over 60% in size
Target sequence (P51450 whole entry, looked up, the tested form may be a part): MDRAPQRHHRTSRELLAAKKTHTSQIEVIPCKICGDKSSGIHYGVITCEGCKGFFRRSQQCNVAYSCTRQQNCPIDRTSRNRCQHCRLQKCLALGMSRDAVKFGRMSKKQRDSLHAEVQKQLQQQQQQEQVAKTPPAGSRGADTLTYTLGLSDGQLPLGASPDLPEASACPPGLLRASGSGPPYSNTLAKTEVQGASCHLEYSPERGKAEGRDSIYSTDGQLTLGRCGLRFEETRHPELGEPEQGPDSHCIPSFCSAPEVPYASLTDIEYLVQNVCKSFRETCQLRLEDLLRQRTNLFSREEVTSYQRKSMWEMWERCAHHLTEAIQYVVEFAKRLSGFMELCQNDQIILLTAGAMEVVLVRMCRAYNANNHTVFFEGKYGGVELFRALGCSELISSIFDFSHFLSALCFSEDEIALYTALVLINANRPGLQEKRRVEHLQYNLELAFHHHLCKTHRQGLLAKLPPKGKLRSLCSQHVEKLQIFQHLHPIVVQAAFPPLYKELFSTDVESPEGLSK
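Drosophila Schneider cells stably carrying a metallothionein-driven Gal4 DBD–ROR gamma fusion and a UAS-Photinus luciferase reporter were exposed to compound for 1 hr, then induced with copper sulfate (700 uM final) for 20 hr at ambient temperature before luminescence reading.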
An asterisk follows results filed as active; ? = inconclusive; nt = no result shown; [ ] = remark or other dose. The call rests on the fitted dose curve; in most records, active means well fitted curve in the direction sought with a large enough effect; inconclusive means small, poorly fitted or top-dose-only effect, or another doubt; inactive means no such curve, though single readings can be large; an effect the other way counts as inactive or inconclusive. On the % scale 0 is the no-effect control and ±100 the full control effect; potency means the concentration at half of the fitted maximal effect.

SMILES	DT40 TDP1 no CPT	TDP1 cell CPT	ELG1 DNA repair	12-LOX inh	Gal4-VP16 FLuc	RORgamma inh
O=C(Cc1ccsc1)NC1CCCN(c2cc(-c3ccccc3)[nH]n2)C1 (stereo not drawn)	nt	nt	nt	5%	nt	nt
CCCOc1ccc(N2C(=O)CC(SC(=N)N3N=C(c4ccccc4)CC3c3ccccc3)C2=O)cc1 (stereo not drawn)	18µM*	18µM*	?	-13%	-4%	40%
Cc1c(O)ccc2c(CN3CCN(C)CC3)cc(=O)oc12	nt	nt	nt	77%	nt	nt
CN1CCN(C(=O)c2cccc(COc3cc(Cl)ccc3Cl)c2)CC1	22µM*	?	?	-2%	-2%	-30%
COc1ccc(OC)c(CNC(=O)C(C)n2c(C)c3cnn(-c4ccccc4)c(=O)c3c2C)c1 (stereo not drawn)	12µM*	?	nt	-10%	nt	nt
COc1ccc(N2CCN(Cc3nc4c(c(=O)[nH]c(=O)n4C)n3Cc3ccc(C)cc3)CC2)cc1	?	-2%	nt	?	nt	nt
Cc1ccc(C)c(N2CCN(CCCc3ccccc3)CC2)c1	?	21µM*	-18%	?	5%	-5%
COC(=O)c1sc(N)c(C(=O)OC)c1COC(=O)c1c(C)noc1C	5.2µM*	3.7µM*	?	0%	-9%	-9%
Cc1ccc(Cl)cc1N1CCN(C(=O)c2cc(S(=O)(=O)N3CCC(C)CC3)cn2C)CC1	15µM*	23µM*	nt	-9%	nt	nt
Cc1ccc(C)c(Cn2cc(S(=O)(=O)c3ccc(Cl)cc3)c(=O)c3cc(F)ccc32)c1	26µM*	?	nt	5%	nt	nt
CCO[C@@H]1OC(C(=O)N2CCN(Cc3ccc4c(c3)OCO4)CC2)=C[C@H](C)[C@H]1CCCO	?	-7%	11%	-54%	-8%	-2%
Cc1ccc(C)c(S(=O)(=O)N2CCCC2CNC(=O)C(=O)NC2CCCCCC2)c1 (stereo not drawn)	23µM*	?	-16%	13%	nt	nt
O=C1CCN(C(=O)c2cccnc2)CCCC(C(=O)NCCCc2ccccc2)CCN1 (stereo not drawn)	nt	nt	nt	41%	nt	nt
COC(=O)c1ccc(C2C(C#N)=C(N)OC3=C2C(=O)CC(C)(C)C3)cc1 (stereo not drawn)	nt	nt	nt	-30%	nt	nt
COc1ccc(C(=O)Nc2cc(OC)c(Cl)cc2Cl)cc1	23µM*	3%	25%	-39%	-17%	11%
COc1ccc(CNC(=O)[C@@H]2CCC[C@@H](NC(=O)c3ccc(C#N)cc3)CN(C)C(=O)C2)cc1	nt	nt	nt	58%	nt	nt
CC1(C)CC2CC(C)(CN2Cc2c(O)ccc3ccccc23)C1 (stereo not drawn)	13µM*	?	6%	?	16%	-4%
Cc1ccc2oc(C(=O)N(C)CCOc3ccc(F)cc3)cc(=O)c2c1	nt	nt	nt	-20%	nt	nt
COc1ccc(OC)c(S(=O)(=O)N2CCC(c3ncc(C)n3C(C)C)C2)c1 (stereo not drawn)	nt	nt	nt	50%	nt	nt
CN1C(=O)C(c2ccccc2)CC12CCN(CCC(=O)O)CC2 (stereo not drawn)	nt	nt	nt	49%	nt	nt
CC(C)C(=O)N(Cc1cc2ccccc2[nH]c1=O)C(C)(C)C	21µM*	-18%	22%	0%	1%	0%
CCCCOc1ccc(C2CCC(C(C)=O)C(C)C2)cc1 (stereo not drawn)	23µM*	?	?	64%	7%	21%
CCc1ccc(Nc2cc(C)nc3nc(Cc4ccc(Cl)cc4)nn23)cc1	9.2µM*	16µM*	nt	-11%	nt	nt
COCC(=O)N1CCCC(c2nn(-c3ccc(OC)cc3)c(=O)[nH]2)C1 (stereo not drawn)	nt	nt	nt	37%[176 µM]	nt	nt
COc1ccc(/C=C/C(=O)c2ccc(O)cc2O)cc1OC	15µM*	?	nt	nt	?	2µM*
SMILES	DT40 TDP1 no CPT	TDP1 cell CPT	ELG1 DNA repair	12-LOX inh	Gal4-VP16 FLuc	RORgamma inh
CCOC(=O)N1N=C(C)CC1(O)c1ccc(Cl)cc1 (stereo not drawn)	0%	2%	4%	11%	4%	-16%
C=C1C(=O)[C@@]23[C@H](O)C[C@@H]4C(C)(C)CC[C@H](O)[C@@]4(C)[C@@H]2CC[C@@H]1[C@H]3O	0.82µM*	1µM*	6.5µM*	18%	5.6µM*	2.8µM*
Cc1ccc(NC(=O)CSc2nc(N)c3cc4c(nc3n2)CCCC4)cc1	?	16µM*	9%	-18%	-10%	?
Cc1ccc(S(=O)(=O)c2cc3c(=O)n4ccccc4nc3n(CCc3ccccc3)c2=N)cc1	16µM*	?	?	-7%	9%	1%
Cc1cccc(Cn2cc(S(=O)(=O)c3cccc(C)c3)c(=O)c3cc(F)c(N4CCOCC4)cc32)c1	?	?	nt	2%	nt	nt
CC(=O)n1nnc2ccccc21	nt	nt	nt	nt	-1%	-12%
Cc1ccc([N+](=O)[O-])cc1-c1[nH]c(-c2ccc(O)c(O)c2)nc1-c1ccccc1	16µM*	16µM*	?	?	-2%	?
CCN(CC)S(=O)(=O)c1ccc2oc(C(=O)N3CCc4ccccc4C3)c(C)c2c1	2.1µM*	?	?	nt	7%	?
COCCOCc1nc(C2CCN(C(=O)c3cc(C)n(C)n3)C2)no1 (stereo not drawn)	nt	nt	nt	-1%	nt	nt
Cc1ccc(NC(=O)CN(C)C(=O)c2cn(Cc3ccccc3)nc2-c2cccnc2)cc1	?	-14%	-1%	-15%	nt	nt
O=[N+]([O-])c1cccc(-c2ccc(C(=S)N3CCN(c4ccc(F)cc4)CC3)o2)c1	-12%	-17%	7%	-27%	-14%	6%
CCOC(=O)C1CCN(CC(O)COc2ccc(C(C)=O)cc2)CC1 (stereo not drawn)	-1%	9%	0%	nt	7%	?
CC(=O)Nc1ccc(SC[C@H](Cc2ccccc2)N2CC[C@@H](N)CCC2=O)cc1	0.13µM*	-25%	nt	nt	nt	nt
CCOC(=O)N/N=C\c1ccccc1OC/C=C/c1ccccc1	?	?	?	222%	11%	?
COc1ccccc1NC(=O)N(C)C[C@@H]1OCc2ccccc2-c2c(n(C)c3ccccc23)C(=O)N([C@H](C)CO)C[C@@H]1C	23µM*	21µM*	nt	-19%	nt	nt
Cc1cc(OCc2cc(C(=O)N(C)CCc3cnn(C)c3)no2)cc(C)c1Cl	21µM*	13µM*	?	-1%	-12%	12%
Cc1cc(C)n2cc(CSc3nnc(-c4ccccc4)c(-c4ccccc4)n3)nc2n1	23µM*	21µM*	nt	0%	nt	nt
COc1ccc(OC)c(CCNC(=O)c2ccc3c(c2)N(Cc2ccc(C)cc2)CCS3)c1	23µM*	?	nt	?	nt	nt
Cc1nn(Cc2ccc(Cl)cc2Cl)c(C)c1NC(=O)CCl	13µM*	15µM*	15µM*	0%	?	?
COc1ccc(C(=O)N2CC[C@H]3C(=O)NCCCCCCN(Cc4ccncc4)[C@@H]3C2)cc1F	nt	nt	nt	122%	nt	nt
CCc1cc(N2CCN(C)C3(CCC(=O)N(C)CC3)C2)nc(N(C)C)n1 (stereo not drawn)	nt	nt	nt	17%	nt	nt
Cc1cccc(CN2CCN(CC(=O)NCCCN3CCN(c4ccc(F)cc4)CC3)C2=O)c1	?	11µM*	-4%	-9%	-12%	-7%
CC(=O)Nc1cc(-c2cccnc2)cn2c(-c3ccc(F)cc3)cnc12	23µM*	?	nt	-8%	nt	nt
